# Vaccinia Venus = inhibitors of vaccinia virus (Venus reporter) | hit rate 0.46% among 330,000 | Vaccinia virus Venus reporter expression, fluorescence | Potency, µM (doses to about 36.5 µM), for inactives: top-dose activity change, negative = inhibition, hits mostly inhibitors; calls by dose curve; tested in A549 cells; also: potency is read from the fitted curve at half-maximal effect; nearly all actives have a fitted effect of over 30% in size
# HCV inhibitor = inhibitors of hepatitis C virus infection | Huh7.5.1 HCVcc-Cre infection, luciferase reporter, 44 h | Potency, µM (titrated, usually from 41.8 µM), for the others: at the top dose activity change, negative = inhibition, most hits filed as inhibitors | hit rate 3.4% among 340,000 | AID 651820; active = well fitted inhibition curve with a large enough effect; inconclusive = small, poorly fitted or top-dose-only effect, or another doubt; inactive = no such curve, though single readings can be large or run the other way; also: potency is read from the fitted curve at half-maximal effect
#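 Cells seeded at 1,000/well and cultured 4 h, then compounds added followed by HCVcc-Cre virus (~0.5 moi). After 44 h further culture, luciferase substrate was added, plates held 15 min at room temperature, and luminescence read for 15 sec.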
# Vaccinia mCherry = vaccinia inhibition (mCherry reporter); AID 720579; hit rate 0.63% among 310,000; Vaccinia virus mCherry reporter infection, fluorescence; Potency, µM (titrated, usually from 36.5 µM), without a hit: at the top dose activity change, negative = inhibition, usual class: inhibitors; calls by dose curve; tested in A549 cells; also: potency is read from the fitted curve at half-maximal effect; nearly all actives have a fitted effect of over 35% in size
# FMDV antiviral = foot and mouth disease virus antiviral activity; AID 1159524; hit rate 1.2% among 410,000; FMDV antiviral cell-based qHTS; Potency, µM (doses to about 57.9 µM), inactives show at the highest dose activity change, negative = inhibition, hits mostly inhibitors; calls by dose curve; tested in HEK293T cells; also: read-out not given here; potency is read from the fitted curve at half-maximal effect; nearly all actives have a fitted effect of over 45% in size
# HCMV inh = human cytomegalovirus inhibition. HFF cells, HCMV-luciferase reporter, 72 h; hits give low values. activity change, negative = inhibition, % at 57.5 µM. hit rate 4.5% among 410,000; in the data active = activity change below about -60%; inconclusive = no clear call, values can overlap the other calls; inactive = above about -39%
#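 Steps: HFFs plated, 16 h 37C; compounds added; HCMV-luciferase added to MOI 1 PFU/cell; 72 h 37C; OneGlo reagent, 5 min room temperature; luminescence read, normalized to controls.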
# * hit, by the source's call; i = inactive; ? = inconclusive; . = no result shown; ! = not active in a repeat; [ ] = dose if it differs, or a comment. Only some compounds are listed: those with a hit (about 7.3% of all), similar ones and a draw of the others. % is scaled to controls: 0 for no effect and ±100 for the full control effect.
SMILES,Vaccinia Venus,HCV inhibitor,Vaccinia mCherry,FMDV antiviral,HCMV inh
CC1(C)Cc2c(c(-c3ccco3)nc3sc4c(NCCO)ncnc4c23)CO1,.,13µM*,.,-29%,-75*
COc1ccc2c(c1)C(=NNc1ccc(C(=O)O)cc1)c1cc(OC)ccc1-2,?,14µM*,?,-17%,-7
Cc1cc(C(=O)NCc2nnc3n2CCN(Cc2ccc4c(c2)Cc2ccccc2-4)CC3)c(C)o1,-6%,.,-10%,-28%,.
COc1ccc(CNc2ncnc3sccc23)cc1OC,-3%,6.3µM*,-24%,-24%,-10
COc1cc(-c2noc(C)c2C#Cc2ccccn2)cc(OC)c1OC,?,?,-12%,-17%,-18
CCCN(C(=O)c1sc2nc3n(c(=O)c2c1C)CCCC3)c1ccccc1C,14%,.,?,-23%,-102*
Cc1ccc(Cn2cnc3c(oc4ccccc43)c2=O)cc1,-9%,.,1%,79%,43
CC(C)(C)c1ccc(C(=O)NNc2ncnc3c2cnn3-c2ccc(Cl)cc2)cc1,-8%,.,-19%,-13%,-36
CC(C)Cc1cc(C(=O)N2N=C(C(F)F)CC2(O)C(F)F)c2ccccc2n1 (stereo unspecified),.,?,.,-21%,-30
CCOc1ccccc1CNC(=O)c1oc2c(c1C)-c1[nH]ncc1CC2,-7%,.,-13%,3%,-10
COc1cc2c(cc1/C=C/[N+](=O)[O-])OCO2,?,-26%,?,14µM*,-108*
Cc1ccc2c(C)c3ccc4ccccc4c3c[n+]2c1,-21%,13µM*,-10%,?,-95*
O=C(O)c1nccnc1C(=O)NCCc1c[nH]c2ccccc12,.,16%,.,-18%,14
Nc1cc(-c2ccc(Br)cc2)nn1S(=O)(=O)c1cccc2nsnc12,?,11µM*,?,-15%,-13
Cc1cc(C)c(CN2CCN(C(=O)Cn3cnc(C(=O)Nc4ccc(C)c(C)c4)n3)CC2)c(C)c1,?,?,-22%,?,-102*
COc1cccc(C(=O)NCC(c2cccnc2)N2CCN(c3ccccc3OC)CC2)c1 (stereo unspecified),-24%,?,-20%,35µM*,.
COc1ccc(-c2csc(NC(=S)NC(=O)/C=C/c3ccco3)n2)cc1OC,?,-14%,?,?,-8
COc1ccc(-n2c(C)nc3c(cnn3-c3ccc(Cl)cc3)c2=O)cc1,?,?,?,?,-77*
COc1ccc(Oc2c(Cl)cnn(-c3ccc(Cl)c(Cl)c3)c2=O)cc1,-29%,?,.,28µM*,28
O=C(/C=C/c1ccc(Cl)cc1Cl)Nc1ccc(CN2CCOCC2)cc1,.,3.2µM*,.,?,-86*
O=C1/C(=C/c2cccs2)SC(=S)N1CC(=O)N1CCCCC1CCO (stereo unspecified),.,-16%,.,12%,-83*
Cc1ccc(-c2nc(NC(=O)c3nn(C)cc3[N+](=O)[O-])sc2C)cc1C,13µM*,?,10µM*,13µM*,-107*
NC1=NC[C@H](Cc2ccc(O)cc2)N1CCCCC1CCCCC1,?,4%[8.37 µM],8.9µM*,?,-90*
COc1ccc(OC)c(NC(=O)C2CCN(S(=O)(=O)c3ccc4c(c3)CC(C)N4C(C)=O)CC2)c1 (stereo unspecified),-16%,-16%,-19%,-22%,-86*!
CCCSC(=S)c1c(C)[nH]n(-c2ccccc2)c1=O,?,?,-16%,4%,-79*
SMILES,Vaccinia Venus,HCV inhibitor,Vaccinia mCherry,FMDV antiviral,HCMV inh
O=C(O)CCCN1C(=O)/C(=C/C=C/c2ccco2)SC1=S,37%,42%,-11%,?,?
Cc1ccc(-c2csc(NC(=O)C3CC(=O)N(c4ccc5c(c4)OCCO5)C3)n2)o1 (stereo unspecified),-18%,.,-4%,.,.
CC12CCC(C/C1=N/OC(=O)c1cccc([N+](=O)[O-])c1)C2(C)C (stereo unspecified),.,2%,.,-20%,-65*
Cc1ccc(-n2c(-c3ccco3)nc3c(cnn3-c3ccc(C)cc3)c2=O)cc1,-23%,8%,-18%,28µM*!,-6
CCN(CC)c1nc(-c2ccccn2)nc(-c2ccccc2)c1C#N,?,6.3µM*,?,?,-93*
FC(F)(F)c1nnc2c(Sc3ccccc3)nc3ccccc3n12,.,?,.,31%,-101*
O=C(NC(C(=O)N/N=C/c1cc([N+](=O)[O-])ccc1O)c1n[nH]c(=O)c2ccccc12)c1ccccc1 (stereo unspecified),-16%,3%,-23%,-2%,-89*
CCCCC(CC)CNC(=O)c1ccc2c(=O)n(CCOC)c(=O)[nH]c2c1 (stereo unspecified),12%,.,1%,?,?
COc1ccc(C(=O)Nc2cc(C(=O)NCCc3ccccc3)ccc2Cl)cc1,-12%,8.9µM*,-7%,.,26
CCN(CC)CCCN(C(=O)c1cccc(C)c1)c1nc(-c2ccc(OC)cc2)cs1,.,4%,.,2%,-95*
COc1cc2cc(CNc3ccccc3)c(=O)n(CC(=O)Nc3ccccc3)c2cc1OC,0%,.,-5%,9%,8
CCc1ccc(S(=O)(=O)/N=C2\C=C(NS(=O)(=O)c3ccccc3)C(=O)c3ccccc32)cc1,.,-27%,.,71%,-36
Cc1nc([N+](=O)[O-])c(SCC(N)=O)n1Cc1ccccc1,-13%,14%,i,-2%,-32
CCCCNC(=O)C1CCC(CNS(=O)(=O)c2ccc(Cl)cc2)CC1 (stereo unspecified),-3%,.,0%,-1%,-7
O=C(NC1CCCCC1)C(c1cccnc1)N(C(=O)CCl)c1ccc(F)cc1 (stereo unspecified),?,1.1µM*,7.9µM*,?,-99*
O=C(CSC1=NC2(CCCCC2)N=C1c1ccccc1)Nc1ccc2c(c1)OCCO2,.,11µM*,.,0%,11
O=C(C[N+]12CN3CN(CN(C3)C1)C2)c1ccc(I)cc1,-18%,.,i,.,.
CC(=O)c1c(C)oc2ccc(N(C(=O)Oc3ccccc3)S(=O)(=O)c3ccc(C(C)(C)C)cc3)cc12,-22%,.,-29%,?,-10
O=C(NCc1ccncc1)c1cnn(-c2nccc(-c3cc4ccccc4o3)n2)c1C1CC1,-11%,.,-17%,-19%,.
Cc1ccc(NC(=O)CN2c3cccc4cccc(c34)S2(=O)=O)cc1S(=O)(=O)N1CCOCC1,?,11µM*,-9%,-19%,-29
Cc1cc(C(=O)NCCN2Cc3ccccc3OC(c3ccccc3F)C2)no1 (stereo unspecified),10%,.,-1%,-6%,.
O=C(CC1SC(=Nc2ccccc2)N(CCO)C1=O)Nc1ccccc1 (stereo unspecified),-21%,10%,-19%,4%,-28
NC(=O)c1nc(-c2ccc(F)c(F)c2)nc2c1[nH]c(=O)n2-c1cccc(Cl)c1,-20%,.,-22%,0%,14
COc1ccc(S(=O)(=O)NCc2ccncc2)cc1NC(=O)c1ccccc1F,.,?,.,34%,-88*
COc1cc(NC(=O)C2CCCN(S(=O)(=O)c3cccc4nsnc34)C2)cc(OC)c1 (stereo unspecified),-23%,-17%,-16%,-29%,8
CC/C(=N/NC(=O)c1ccc2c(c1)OCO2)c1ccccc1O,.,3.2µM*,.,50%,-98*
O=C(NC(Cc1ccc(O)cc1)C(=O)N=Nc1c(O)[nH]c2ccccc12)c1ccccc1 (stereo unspecified),-5%,15%,-5%,12%,-83*
CCOc1ccc(C(=O)CCC(=O)N2CCN(c3ccccc3O)CC2)cc1,-12%,?,-1%,35µM*,-21
